Test results taken from the supplement of paper PMC6555819.

What was measured:
Assay in all cases: PBM binding z-score (relative to random genomic background probes); higher = stronger binding; sequences stand for … in GC…GCGATTGACAGCGTAGAATGAAGG
[1] = test system: FXR:RXRa (NR concentration 270 nM, RXRa partner concentration 90 nM)
Outline: (§1)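 Random background probes are the reference for binding z-scores. These scores derive from regression-normalized fluorescence on custom Agilent 4×180K protein-binding microarrays incubated 1 h with ligand-free nuclear receptor dimers. Binding was detected with antibodies against each partner (one per run).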

[2] = test system: LXRa:RXRa (NR concentration 270 nM, RXRa partner concentration 90 nM)
Outline: as §1

[3] = test system: LXRa homodimer (NR concentration 270 nM)
Outline: as §1

[4] = test system: LXRb:RXRa (NR concentration 270 nM, RXRa partner concentration 90 nM)
Outline: as §1

[5] = test system: LXRb homodimer (NR concentration 270 nM)
Outline: as §1

[6] = test system: PPARa:RXRa (NR concentration 270 nM, RXRa partner concentration 90 nM)
Outline: as §1

[7] = test system: PPARg:RXRa (NR concentration 180 nM, RXRa partner concentration 90 nM)
Outline: as §1

[8] = test system: PPARg:RXRa 270nM:90nM, anti-RXR (NR concentration 270 nM, RXRa partner concentration 90 nM)
Outline: as §1

[9] = test system: PPARg:RXRa 30nM:10nM, anti-RXR (NR concentration 30 nM, RXRa partner concentration 10 nM)
Outline: as §1

[10] = test system: PPARg:RXRa 90nM:30nM, anti-RXR (NR concentration 90 nM, RXRa partner concentration 30 nM)
Outline: as §1

[11] = test system: PPARg:RXRa DBDmut IVT, anti-RXR (DBD mutation: RXRa K156A/R161A, NR concentration 270 nM, RXRa partner concentration 90 nM)
Outline: as §1

[12] = test system: PPARg:RXRa IVT, anti-PPARg (NR concentration 270 nM, RXRa partner concentration 90 nM)
Outline: as §1

[13] = test system: PPARg DBDmut:RXRa IVT, anti-PPARg (DBD mutation: PPARg1 K132A/R137A, NR concentration 270 nM, RXRa partner concentration 90 nM)
Outline: as §1

[14] = test system: PPARg DBDmut IVT, anti-PPARg (DBD mutation: PPARg1 K132A/R137A, NR concentration 270 nM)
Outline: as §1

[15] = test system: PPARg homodimer (NR concentration 180 nM)
Outline: as §1

[16] = test system: PXR:RXRa (NR concentration 270 nM, RXRa partner concentration 90 nM)
Outline: as §1

[17] = test system: PXR homodimer (NR concentration 270 nM)
Outline: as §1

[18] = test system: RARa:RXR (NR concentration 270 nM, RXRa partner concentration 90 nM)
Outline: as §1

[19] = test system: RARa homodimer (NR concentration 270 nM)
Outline: as §1

[20] = test system: RARb:RXRa (NR concentration 270 nM, RXRa partner concentration 90 nM)
Outline: as §1

Sequence	PBM binding z-score [1]	PBM binding z-score [2]	PBM binding z-score [3]	PBM binding z-score [4]	PBM binding z-score [5]	PBM binding z-score [6]	PBM binding z-score [7]	PBM binding z-score [8]	PBM binding z-score [9]	PBM binding z-score [10]	PBM binding z-score [11]	PBM binding z-score [12]	PBM binding z-score [13]	PBM binding z-score [14]	PBM binding z-score [15]	PBM binding z-score [16]	PBM binding z-score [17]	PBM binding z-score [18]	PBM binding z-score [19]	PBM binding z-score [20]
TCATATAGGTTATACAGGTGAAAGTCGGCATCTA	1.71	2.32	0.882	1.82	0.833	2.99	2.56	3.17	3.94	3.58	4.73	4.18	1.95	0.981	1.6	1.27	1.03	1.9	1.84	1.51
CCTACTGGTCCAAAAAGGTCATTGATGCCGATAA	3.82	4.66	3.95	4.54	1.21	4.72	1.53	2.98	0.82	2.04	0.397	1.54	0.257	0.0096	3.82	5.11	5.49	4.95	2.48	3.94
CCTTACGGGTCACGAGGTTATATCACGACGAGCG	7.05	4.73	0.668	4.12	-0.0743	6.05	7.17	6.76	3.62	5.46	4.44	5.64	1.38	0.342	2.85	4.59	0.517	5.8	0.866	4.5
AGAATGAGGTTATTAAGATCAGGGAATTGCGGTC	1.82	1.51	0.178	1.26	-0.237	2.39	1.44	1.72	0.425	0.999	3.22	2.5	1.04	0.418	1.11	1.48	0.762	1.56	0.273	1.46
CAAACTAGGTCACCAGAAGGTCAAAGTCCGCATG	6.14	6.04	4.65	5.24	1.41	6.22	9.74	7.94	6.18	7.98	8.93	9	4.64	2.7	9.04	5.96	2.47	7.6	3.53	5.18
CCTAGCAGGCCAATCTGGGTAACTCAAGGCTTGA	-0.2	-0.684	-0.736	-0.904	-0.796	0.0569	-0.0846	-0.366	-1.08	-0.958	2.34	2.01	-1.19	-0.9	-0.78	-0.754	-0.707	-0.329	-0.678	-0.071
ACTATTAGTTCACTTAGGGCAACCGATACGACGC	1.66	0.968	0.685	0.657	0.81	0.893	1.04	0.566	0.591	0.169	0.466	0.672	1.13	1.63	0.741	1.86	5.76	0.774	0.399	2.35
TCTGCTAGGTCAACGATGGTCTGCTAATCTGCTA	2.95	2.1	-0.371	1.35	0.041	2.92	1.92	2.64	1.66	2.11	3.96	3.88	0.46	1.25	0.811	0.995	-0.719	2	-0.907	3.83
CCGACTGGGGCAGAAAGTTTACCATACCATCCGG	-0.706	-0.595	-0.267	-0.494	-0.896	-0.213	0.681	0.251	-0.507	-0.116	1.85	0.907	-1.52	-1.73	0.00802	-0.282	0.645	-0.677	-0.166	0.775
CTCGACAGGTCGGTTGAGGTGAGTATACGGATAA	1.43	-0.211	-0.296	-0.278	-0.791	0.423	0.166	-0.237	-0.356	-0.324	-0.656	0.236	-0.149	-0.718	-0.0437	0.653	-0.282	0.493	-0.539	0.905
CCTACTGGGCCACGAAAGGTCACTGATTCAGTGA	2.97	4.41	2.54	3.75	-0.0263	4.32	5.13	4.98	2.2	4.02	5.42	6.08	0.0808	0.166	1.93	4.63	0.0856	4.94	0.447	4.07
AGTCAAAGTTCACTAGGTAAGGTAAGATTCAGCT	5.15	4.75	3.2	3	1.19	4.4	6.73	5.99	3.11	5.44	1.79	4.24	1.06	0.795	2.55	3.83	2.61	3.3	1.36	4.8
CCAGACAGGTAAGAAGGTAACTCAGCCTCGATTA	0.251	0.138	-0.169	0.0955	-0.296	0.0886	0.35	-0.153	-0.728	-0.359	0.139	-0.122	-0.475	-0.368	0.961	0.129	0.112	0.274	0.51	0.0631
CCTAGCAGGCAAATCTGGGTCACTCAAGGCTTGA	0.679	1.35	-0.33	0.851	-0.654	3.07	2.26	2.58	0.128	1.8	4.27	5.25	-0.619	-1.06	0.358	0.746	-0.354	0.989	-0.416	1.16
